# Screening data as filed in PubChem BioAssay.
# In the library only some 3.3% were active in any assay of this set; here they are far more common.
# AmpC detergent = blocks E. coli AmpC beta-lactamase in detergent assay; AmpC hydrolysis of nitrocefin, absorbance 480 nm, 0.01% Triton; 370,000 tested, 0.041% active; P00811; Potency, µM (top dose mostly 114 µM), without a hit: top-dose activity change, negative = inhibition, most hits filed as inhibitors;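 also: 0% = no-compound wells and -100% = no-enzyme wells; nearly all actives have a fitted effect of over 25% in size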
# Target sequence (P00811 whole entry, looked up): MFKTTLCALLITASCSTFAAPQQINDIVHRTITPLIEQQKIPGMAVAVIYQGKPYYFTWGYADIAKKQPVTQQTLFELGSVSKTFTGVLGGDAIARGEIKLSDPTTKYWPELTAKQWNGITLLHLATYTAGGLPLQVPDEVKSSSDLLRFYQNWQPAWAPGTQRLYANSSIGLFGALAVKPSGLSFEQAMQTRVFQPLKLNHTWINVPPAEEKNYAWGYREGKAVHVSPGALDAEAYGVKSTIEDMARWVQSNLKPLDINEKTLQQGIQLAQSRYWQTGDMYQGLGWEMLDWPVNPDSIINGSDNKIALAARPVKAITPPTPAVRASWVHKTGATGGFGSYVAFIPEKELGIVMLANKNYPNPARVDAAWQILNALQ
#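 20 mM phosphate pH 7.0 + 0.01% (detergent screen) or 0.0001% Triton X-100; 5.3 nM AmpC reagent; cpd preinc 15 min RT; nitrocefin (800 uM stock) to start; A480 q20 s × 4 min; Activity was normalised to no-enzyme and no-compound control wells.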
# AmpC inh no detg = blocks E. coli AmpC beta-lactamase in detergent-free assay; P00811; AmpC nitrocefin hydrolysis, absorbance 480 nm, 0.0001% Triton; Potency, µM (titrated, usually from 57.1 µM), for the others: at the top dose activity change, negative = inhibition, most hits filed as inhibitors; 330,000 tested, 0.52% active; AID 485341;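 also: plate controls were no compound for no effect and no enzyme for full effect; nearly all actives have a fitted effect of over 20% in size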
#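 AmpC (5.3 nM in the dispensed reagent) in 20 mM phosphate pH 7.0 with 0.01% (detergent screen) or 0.0001% Triton X-100 was preincubated with compounds for 15 min at room temperature. Nitrocefin was then added from an 800 uM solution, and hydrolysis was followed at 480 nm.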
# Sm TGR block = S. mansoni TGR enzyme inhibition; Q962Y6; purified TGR, DTNB reduction, TNB absorbance 405 nm; Potency, µM (series often up to 114 µM), for the others: at the top dose activity change, negative = inhibition, hits mostly inhibitors; 360,000 tested, 3% active; also: nearly all actives have a fitted effect of over 60% in size
#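 First, TGR (20 nM dispensed) and NADPH were mixed with compound. Second, a 15 min room-temperature incubation followed. Third, further NADPH and then DTNB were added to start the reaction. Finally, TNB absorbance was monitored kinetically.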
# The depositor's hits bear a star; ? = inconclusive; . = no result given. Calls follow the shape of the dose curve; as a rule, active = well fitted curve in the direction sought with a large enough effect; inconclusive = small, poorly fitted or top-dose-only effect, or another doubt; inactive = no such curve, though single readings can be large; an effect the other way counts as inactive or inconclusive. Unless noted, % is scaled to controls: 0 for no effect and ±100 for the full control effect; potency is read from the fitted curve at half-maximal effect.
SMILES,AmpC detergent,AmpC inh no detg,Sm TGR block
COc1cc(NC(=O)CN2C(=O)NC(C)(CCC(C)C)C2=O)cc(OC)c1 (configuration not stated),?,5%,0%
COc1cccc(N2CC(C(=O)Nc3nnc(SCC(=O)NCc4ccco4)s3)CC2=O)c1 (configuration not stated),-1%,-43%,50µM*
O=C1CC(N2CCC(c3nc4ccccc4o3)CC2)C(=O)N1 (configuration not stated),-2%,-11%,35µM*
CC(C)CCNC(=O)Cc1ccc(Nc2nc(=S)[nH]c3ccccc23)cc1,3%,16µM*,10%
Cc1ccccc1OCC(=O)OCC(=O)Nc1cc(S(=O)(=O)N2CCCCC2)ccc1Cl,?,32µM*,7%
Nc1ccccc1Nc1cc(-c2ccccc2)nn1-c1ccccc1,-13%,-34%,-3%
CCCC12CN3CC(C)(CN(C1)C3c1ccc(OCc3ccccc3)cc1)C2=O (configuration not stated),5%,.,-2%
Fc1ccc(NC(=S)Nc2cccnc2)cc1,-1%,-20%,.
Cc1cccc(-n2ccnc2CN2CCN(C3CCCC3)C(CCO)C2)c1 (configuration not stated),3%,-7%,?
Cc1ccc(NC(=O)CSC2=Nc3ccccc3C3=NC(Cc4ccccc4)C(=O)N23)cc1C (configuration not stated),-1%,.,3%
Cc1cccc(-c2nc(SCC(=O)Nc3cccc(C(F)(F)F)c3)n3[nH]c(=O)cc3n2)c1,3%,.,13%
CCc1ccc(N2C(=O)CS(=O)(=O)C23C(=O)N(Cc2ccccc2)c2ccccc23)cc1 (configuration not stated),-2%,.,4%
CCCOc1ccc(CNC(=O)C(CC)n2nc(C)c3sc4ccccc4c3c2=O)cc1 (configuration not stated),-4%,.,-8%
COc1ccc(CCNC(=O)CCCn2c(=O)c3ccccc3n(Cc3cccc(Cl)c3)c2=O)cc1OC,-1%,.,4%
Nc1n[nH]c2cc(=O)n(-c3cccc(C(F)(F)F)c3)nc12,5%,-11%,22µM*
CCc1ccc(C2C(C#N)=C(N)SC(N)=C2C#N)s1,?,-56%,-31%
O=[N+]([O-])c1ccc2nc(-c3ccccc3)cc(-c3ccccc3)c2c1,0%,-22%,5%
CC(C)(Oc1ccc(Cl)cc1)C(=O)NCc1ccco1,9%,-10%,7.1µM*
C=CCOC(=O)Nc1ccc(Cl)cc1NC(=O)OCC=C,?,-15%,18%
Cc1nnc(SCC2=C(C(=O)O)N3C(=O)C(NC(=O)C(C)n4nc(C(F)(F)F)cc4C)C3SC2)s1 (configuration not stated),-14%,94%,7.1µM*
C(=C\c1ccco1)/c1ccc2ccccc2n1,-11%,-48%,7.9µM*
Cc1sc(-n2c(C)cc(C=C3C(=O)NC(=O)NC3=O)c2C)c(C#N)c1C,-1%,-1%,?
CNC(=O)C1CCC(Cn2c(=O)c3sccc3n(CC(=O)N3CCCC(C)C3)c2=O)CC1 (configuration not stated),18%,.,-1%
Cc1ccc(Nc2sc(C(=O)c3ccccc3)c(N)c2C(N)=O)cc1,10%,.,50µM*
Cc1ccc(Cl)cc1N1CCN(C(=O)c2ccc3c(Cl)c4c(nc3c2)CCCC4)CC1,-4%,.,-3%
SMILES,AmpC detergent,AmpC inh no detg,Sm TGR block
Cc1ccc(/C=C/C(=O)c2ccc(C)cc2)cc1,-1%,-23%,3%
CN1C(c2ccccc2)CCOS1(=O)=O (configuration not stated),?,-3%,-6%
CCOC(=O)C(N)CSC1CC(=O)N(c2ccc(C(=O)OC)cc2)C1=O (configuration not stated),?,-4%,?
Cc1ccc(/C=C/C(=O)N2CCN(Cc3ccccc3)CC2)o1,-10%,50%,14µM*
Cc1ccc(S(=O)(=O)Cc2ccc(C(=O)NCCCN3CCCC3=O)o2)cc1,0%,3%,20µM*
COCCn1c(CN2CCN(c3cccc(Cl)c3)CC2)nc2c1c(=O)n(C)c(=O)n2C,?,156%,0%
COc1ccc2nc(NC(=O)c3nc(S(=O)(=O)Cc4ccccc4)ncc3Cl)sc2c1,19%,.,4%
COc1ccccc1N(CC(=O)Nc1cc(C)cc(C)c1)S(C)(=O)=O,-10%,.,-2%
O=C(CCl)N1CCN(C(=O)C2COc3ccccc3O2)CC1 (configuration not stated),.,-11%,.
CC(C)Cc1nc(S(=O)(=O)c2ccc(Cl)cc2)c(N2CCOCC2)o1,-1%,-6%,2.2µM*
COCCOC(=O)/C(=C\c1cc(C(C)(C)C)c(O)c(C(C)(C)C)c1)C(C)=O,6%,100%,40µM*
CCN(C(=O)CSc1nc2ccccc2c2nc(CCn3c(C)nc4ccccc43)nn12)c1cccc(C)c1,11%,.,10%
CCc1cccc(NC(=O)CSc2ncc3c(n2)-c2cc(Cl)ccc2N(C)S3(=O)=O)c1,-5%,.,4%
CN1CCN(c2cc(=O)n(Cc3ccc(F)cc3)c(=O)[nH]2)CC1,2%,0.56µM*,?
Cc1cccc(N2CCN(c3ccc4cc(S(=O)(=O)N5CCC(C)CC5)ccc4n3)CC2)c1C,3%,.,2%
Cc1cc(C)c(NC(=O)Cn2ccn(-c3cccc(Cl)c3)c(=O)c2=O)c(C)c1,11%,.,-6%
O=C(CCc1ccccc1)NCC1OCCc2ccccc21 (configuration not stated),-1%,-16%,-20%
COc1ccc(N2CCC(CNC(=O)Nc3ccc(C)c(C)c3)C2)cc1 (configuration not stated),?,-16%,?
O=C(CN1C(=O)c2cccnc2Oc2ccc(Cl)cc21)NCCCN1CCCCC1,-2%,.,2%
Clc1ccc(C2Nc3cccc4cccc(c34)N2)cc1,15%,-30%,16µM*
COc1cc(C)ccc1OCCSc1nc2ccc(NC(=O)c3ccco3)cc2s1,22%,.,12%
CCOc1cc(C2C(C#N)=C(N)Oc3c2c(=O)oc2ccccc32)ccc1OC(=O)c1cccs1 (configuration not stated),?,16µM*,-15%
O=C(NCc1ccccc1)/C(=C/c1ccco1)NC(=O)c1ccco1,0%,-18%,1%
CC1=NN(Cc2ccccc2)C(=O)C1C(c1ccccc1)C(C#N)C#N (configuration not stated),?,-35%,-7%
O=S(=O)(c1ccc(Cl)cc1)c1nc(-c2ccco2)oc1N1CCOCC1,3%,2%,-28%
SMILES,AmpC detergent,AmpC inh no detg,Sm TGR block
CC(Oc1ccccc1)C(=O)NC1CCCCCCC1 (configuration not stated),0%,1%,3%
CCn1cc2nc(SCc3ccc(F)cc3)n(CCc3ccccc3)c(=O)c2n1,1%,.,7%
CCC(c1nnnn1CCc1ccccc1)N(Cc1ccco1)Cc1cc2c(C)ccc(C)c2[nH]c1=O (configuration not stated),-11%,32%,?
S=C(Nc1ccccc1)Nc1ccc2cn[nH]c2c1,-7%,-21%,?
O=C1NC(=O)N(c2ccccc2)C1=O,-8%,-14%,-8%
O=C(NCc1cccc(F)c1)C1CCN(c2nc3ccccc3nc2C(F)(F)F)CC1,3%,.,8%
COc1cc(NS(=O)(=O)c2ccc(NC(=S)Nc3ccccc3)cc2)nc(OC)n1,4%,2%,2%
